Assay results reported in PubChem BioAssay AID763 (NMMLSC, 2007).

Molecular target: fMet-Leu-Phe receptor (Homo sapiens) (UniProt P21462)
Experiment: FPR1 fluorescent ligand binding inhibitors, SAR follow-up, selectivity assay for FPRL1 ligand SAR project, cell-based, single concentration (AID 763)
Conditions: FPR1-expressing cells, active compounds read high; at 5.4 µM unless noted; call rule not given here

fMet-Leu-Phe receptor (Homo sapiens), sequence (P21462 whole entry, looked up): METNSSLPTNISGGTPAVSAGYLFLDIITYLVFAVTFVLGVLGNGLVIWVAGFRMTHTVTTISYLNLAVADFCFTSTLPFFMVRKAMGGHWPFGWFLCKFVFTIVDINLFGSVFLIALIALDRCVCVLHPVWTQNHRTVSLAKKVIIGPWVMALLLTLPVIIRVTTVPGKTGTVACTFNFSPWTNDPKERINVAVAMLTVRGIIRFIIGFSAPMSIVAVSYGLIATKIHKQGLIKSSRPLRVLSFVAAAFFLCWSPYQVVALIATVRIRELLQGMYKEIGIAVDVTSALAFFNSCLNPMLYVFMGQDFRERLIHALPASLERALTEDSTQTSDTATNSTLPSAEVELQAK

inhibition, inactive:
Fc1ccc(-c2cc(C(F)(F)F)nc(N3CCN(c4cccc(Cl)c4)CC3)n2)cc1 5.6% [at 5.1 µM]
CCOC(=O)N1CCN(c2nc(-c3ccc(F)cc3)cc(C(F)(F)F)n2)CC1 0.3% [at 5.6 µM]
COc1ccc(-c2cn3cccnc3n2)cc1NC(=O)c1ccc(F)c(F)c1 -1.7% [at 5.8 µM]
COc1ccc(-c2nc(N3CCN(Cc4ccc(Cl)cc4)CC3)[nH]c(=O)c2C#N)cc1 -5.9% [at 5.1 µM]
CCCCN1CCN(c2nc(-c3ccccc3)c3cc(C)ccc3n2)CC1 -1.5% [at 5.6 µM]
COc1ccc(-c2cn3cccnc3n2)cc1NC(=O)c1cccc(Cl)c1 3.4% [at 5.9 µM]
COc1ccc(-c2cn3cccnc3n2)cc1NC(=O)c1ccccc1Cl -3.1% [at 5.9 µM]
CCOC(=O)N1CCN(c2nc(-c3ccc(Cl)cc3)cc(C(F)(F)F)n2)CC1 -2.8%
Brc1ccc2nc(N3CCN(c4ccccc4)CC3)nc(-c3ccccc3)c2c1 0.6% [at 5 µM]
Clc1cccc(-c2nc(N3CCN(c4ccccn4)CC3)nc3c2COc2ccccc2-3)c1 1.7% [at 4.9 µM]
CCOC(=O)N1CCN(c2nc(-c3ccc(C)cc3)cc(C(F)F)n2)CC1 1.5% [at 5.9 µM]
Cc1ccc2nc(N3CCN(C(=O)CC4(CC(=O)O)CCCC4)CC3)nc(-c3ccccc3)c2c1 0.5% [at 4.7 µM]
FC(F)(F)c1cc(-c2ccc(Cl)cc2)nc(N2CCN(C(c3ccccc3)c3ccccc3)CC2)n1 2.8% [at 4.4 µM]
O=C(O)/C=C/C(=O)N1CCN(c2nc(-c3ccccc3)c3ccccc3n2)CC1 2.4% [at 5.7 µM]
COc1ccccc1-c1cc(C(F)(F)F)nc(N2CCN(C(c3ccccc3)c3ccccc3)CC2)n1 6.5% [at 4.4 µM]
Fc1ccc(-c2cc(C(F)(F)F)nc(N3CCN(c4ccc(F)cc4)CC3)n2)cc1 -2% [at 5.3 µM]
CCC(CC)C(=O)Nc1cc(-c2cn3cccnc3n2)ccc1OC -5.9% [at 6.6 µM]
CCCC(CCC)C(=O)Nc1cc(-c2cn3cccnc3n2)ccc1OC -2% [at 6.1 µM]
CCOC(=O)N1CCN(c2nc(-c3ccccc3Cl)c3cc(Br)ccc3n2)CC1 1.8% [at 4.7 µM]
Cc1c(-c2cccc(NC(=O)C(C)(C)C)c2)nc2ncccn12 4.9% [at 7.2 µM]
COc1ccc(-c2cn3cccnc3n2)cc1NC(=O)Cc1ccc(Cl)cc1 8% [at 5.7 µM]
COc1cc(OC)cc(C(=O)Nc2cc(-c3cn4cccnc4n3)ccc2OC)c1 4.4% [at 5.5 µM]
O=C(N1CCN(c2nc(-c3ccccc3)c3cc([N+](=O)[O-])ccc3n2)CC1)C(F)(F)F -1.2% [at 5.2 µM]
COc1ccc(-c2cc(C(F)(F)F)nc(N3CCN(C)CC3)n2)cc1 2.1% [at 6.3 µM]
COc1ccc(-c2cn3cccnc3n2)cc1NC(=O)Cc1ccccc1 -1.4% [at 6.2 µM]
COc1cccc(C(=O)Nc2cc(-c3cn4cccnc4n3)ccc2OC)c1 1% [at 5.9 µM]
O=C(c1cccc(F)c1)N1CCN(c2nc(-c3cccs3)cc(C(F)(F)F)n2)CC1 1.1% [at 5.1 µM]
Clc1cccc(-c2nc(N3CCN(Cc4ccccc4)CC3)nc3c2COc2ccccc2-3)c1 5.3% [at 4.7 µM]
CCOCC(=O)Nc1cc(-c2cn3cccnc3n2)ccc1OC 2.3% [at 6.8 µM]
CCOC(=O)N1CCN(c2nc(-c3cccc(Cl)c3)c3c(n2)-c2ccccc2OC3)CC1 3.2% [at 4.9 µM]
COc1cccc(-c2cc(C(F)(F)F)nc(N3CCN(C(c4ccccc4)c4ccccc4)CC3)n2)c1 2.6% [at 4.4 µM]
CCOC(=O)N1CCN(c2nc(-c3cccc(OC)c3)cc(C(F)(F)F)n2)CC1 -33.9%
CCOC(=O)N1CCN(c2nc(-c3ccccc3)cc(C(F)(F)F)n2)CC1 1.5% [at 5.8 µM]
